A350 autofl: qHTS Assay for Spectroscopic Profiling in A350 Spectral Region; Compound autofluorescence, 340/450 nm, Alexa 350 dye-equivalents; hits give high values; max dye-equivalent concentration, M; 11% of 59,000 active; AID 590, 2007; in the data active means max dye-equivalent concentration above about 10 nM; inconclusive means mostly about 1.1 nM to 9.6 nM
HSD17B inh: qHTS Assay for Inhibitors of HSD17B4, hydroxysteroid (17-beta) dehydrogenase 4; recombinant HSD17B10, NADH fluorescence kinetic; Potency, µM (top dose mostly 57.1 µM), for inactives: at the highest dose activity change, negative = inhibition, hits mostly inhibitors; 7.6% of 75,000 active; AID 893, 2007;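 further: the protocol describes HADH2 (HSD17B10) and not the HSD17B4 of the title; potency means the concentration at half of the fitted maximal effect; on the % scale 0 is the no-effect control and ±100 the full control effect; nearly all actives have a fitted effect of over 70% in size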
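Activity followed as NADH fluorescence increase (ex 360, em 450 nm) every 30 seconds for 4 min, using final 90 uM beta-hydroxybutyryl CoA and 1 mM NAD+. Recombinant His-tagged enzyme, 20 nM, pH 9.0 Tris buffer, 15 min compound preincubation.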
AID923: qHTS Assay for Allosteric/Competitive Inhibitors of Caspase-1: Spectroscopic Profiling in AFC Spectral Region. compound fluorescence, AFC spectral region (405/520 nm). Potency, µM (series often up to 57.5 µM), for the others: at the highest dose fluorescence increase, most hits filed as activators. 1.1% of 75,000 active; further: potency means the concentration at half of the fitted maximal effect; 0% is about no effect
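Titrations up to 57 uM read every 20 sec for 3 min (405/520 nm) with 50 nM caspase 1 and 5 uM Ac-WEHD-AFC, pH 7.5 HEPES buffer. Fluorescence-vs-time intercept gave baseline, scaled against on-plate AFC standard.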
CRE-bla Fsk: Cell signaling CRE-BLA (Fsk stim); CHO CRE-bla reporter (cAMP response element driving beta-lactamase), forskolin EC10, beta-lactamase ratio; Potency, µM (highest dose often 38.2 µM), for the others: top-dose activity change, negative = inhibition, actives largely listed as activators; 2.5% of 71,000 active; AID 662, 2007; active means well fitted activation curve with a large enough effect in the signal ratio, with a control signal flat, not every such curve was filed as active; inconclusive means small, poorly fitted or top-dose-only effect, or effect the other way, or a change in a side signal; the % refers to the signal ratio; further: potency means the concentration at half of the fitted maximal effect; % of control where 0% means no effect
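Cells were plated overnight at 37 °C, exposed to compound titrations plus EC10 NKH 477 for 3 h, then given CCF4 dye for 2 h at room temperature. Blue/green (460/530 nm) ratio was converted to %Activity and AC50 values calculated.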
4MU fluor: qHTS Assay for Spectroscopic Profiling in 4-MU Spectral Region; compound autofluorescence, 340/450 nm, 4-MU equivalents; hits give high values; max dye-equivalent concentration, M; 11% of 59,000 active; in the data active means max dye-equivalent concentration above about 10 nM; inconclusive means mostly about 1.1 nM to 9.6 nM
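Compounds in 100 mM Tris, pH 8.0, incubated 15 min at room temperature, then fluorescence read at 340 nm excitation/450 nm emission. Signal converted to 4-MU dye-equivalent concentration using an on-plate six-point 4-MU standard curve.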
HADH2 inhib: qHTS Assay for Inhibitors of HADH2 (Hydroxyacyl-Coenzyme A Dehydrogenase, Type II); 3-hydroxyacyl-CoA dehydrogenase type-2 (Homo sapiens), Q99714; recombinant HADH2, NADH fluorescence, beta-hydroxybutyryl-CoA; Potency, µM (top dose mostly 57.1 µM), for inactives: at the top dose activity change, negative = inhibition, most hits filed as inhibitors; 3.4% of 73,000 active; AID 886, 2007; further: potency means the concentration at half of the fitted maximal effect; on the % scale 0 is the no-effect control and ±100 the full control effect; nearly all actives have a fitted effect of over 60% in size
Target sequence (Q99714 whole entry, looked up, one chain of several): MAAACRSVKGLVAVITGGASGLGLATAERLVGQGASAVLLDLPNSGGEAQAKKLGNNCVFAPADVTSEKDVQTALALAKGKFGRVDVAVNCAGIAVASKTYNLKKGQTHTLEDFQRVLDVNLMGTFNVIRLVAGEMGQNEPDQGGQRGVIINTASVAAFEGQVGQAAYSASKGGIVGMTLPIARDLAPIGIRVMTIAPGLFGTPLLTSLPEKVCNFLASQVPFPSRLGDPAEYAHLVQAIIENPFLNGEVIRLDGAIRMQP
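NADH fluorescence (ex 360/em 450 nm) read every 30 s for 4 min; activity taken as last-minus-first time point difference. Enzyme 20 nM, NAD+ 1 mM, beta-hydroxybutyryl-CoA 90 uM, pH 9.0 Tris buffer.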
* = called active by the depositor; [ ] = dose if it differs, or a comment. In the library only some 14% were active in any assay of this set; here they are far more common. Unless noted, the call rests on the fitted dose curve; in most records, active means well fitted curve in the direction sought with a large enough effect; inconclusive means small, poorly fitted or top-dose-only effect, or another doubt; inactive means no such curve, though single readings can be large; an effect the other way counts as inactive or inconclusive.

Results for O=C(C1CCCN(S(=O)(=O)c2cccc3cccnc23)C1)N1CCc2ccccc21 (stereo not drawn) ?
HSD17B inh: -3.0%; AID923: 0.6%; CRE-bla Fsk: -11.9%; HADH2 inhib: 4.8%

Results for c1cn2cc(-c3ccc4c(c3)OCO4)nc2s1 ?
A350 autofl: inactive; HSD17B inh: -22.8%; AID923: 3.3%; CRE-bla Fsk: inconclusive; 4MU fluor: inactive; HADH2 inhib: inconclusive

Results for O=c1cc(-c2ccccc2)oc2ccccc12 ?
HSD17B inh: -13.1%; AID923: 1.8%; CRE-bla Fsk: 18.6%; HADH2 inhib: -9.2%

How did O=C(c1nc2nc(-c3ccc(Cl)cc3)cc(C(F)(F)F)n2n1)N1CCOCC1 do in these assays?
A350 autofl: 3.8e-08M*; HSD17B inh: 31.6µM*; AID923: 1.1%; CRE-bla Fsk: inconclusive; 4MU fluor: 4.28e-08M*; HADH2 inhib: 25.1µM*

Results for Cn1c(CN2CCOCC2)nnc1SCC(=O)Nc1ccc2c(c1)OCCO2 ?
A350 autofl: inactive; HSD17B inh: 5.4%; AID923: 0.3%; CRE-bla Fsk: -27.6%; 4MU fluor: inactive; HADH2 inhib: 3.2%

Results for FC(F)C(F)(F)C1=CC(c2ccccc2)=NCCN1 ?
HSD17B inh: -4.2%; AID923: 2.8%; CRE-bla Fsk: 0.2%; HADH2 inhib: -7.0%

Results for CC(NC(=O)c1cc2c(=O)n(C)c3ccccc3c2n1C)c1ccc2c(c1)OCCO2 (stereo not drawn) ?
HSD17B inh: inconclusive; AID923: -0.4%; CRE-bla Fsk: inconclusive; HADH2 inhib: -2.9%

Results for Cn1c(C(=O)Nc2ccc3c(c2)OCO3)cc2c(=O)n(C)c3ccccc3c21 ?
HSD17B inh: inactive; AID923: 1.3%; CRE-bla Fsk: 1.58µM*; HADH2 inhib: 25.5%

How did COc1ccc(Cl)c(Cn2c(NCCCO)nc3c2c(=O)n(C)c(=O)n3C)c1 do in these assays?
A350 autofl: inactive; HSD17B inh: 10.9%; AID923: -0.5%; CRE-bla Fsk: inconclusive; 4MU fluor: inactive; HADH2 inhib: 6.2%

How did CCNc1nc(NC(C)C)nc(N(C#N)Cc2ccccc2)n1 do in these assays?
A350 autofl: inactive; HSD17B inh: -8.7%; AID923: 0.7%; CRE-bla Fsk: 15.1%; 4MU fluor: inactive; HADH2 inhib: -4.8%

Results for CC(=O)N1CCc2cc(C(=O)CN3CCN(c4ccccc4F)CC3)ccc21 ?
HSD17B inh: -4.2%; AID923: 4.7%; CRE-bla Fsk: -22.0%; HADH2 inhib: 4.6%

How did O=c1cc(-c2ccc(O)c(O)c2)oc2ccccc12 do in these assays?
HSD17B inh: 5.01µM*; AID923: -1.8%

What do the screens show for `CO[C@@H]1COC(=O)[C@H]2CCCN2C(=O)C/C=C\[C@@H](C)[C@H](OC)COC(=O)[C@H]2CCCN2C(=O)C/C=C\[C@H]1C`?
HSD17B inh: -6.4%[11.4 µM]; AID923: -0.9%[11.5 µM]; HADH2 inhib: -11.0%[11.4 µM]

Results for Cc1ccc(-c2cc(C(=O)Nc3cc(C)on3)c3ccccc3n2)c(C)c1 ?
HSD17B inh: 25.1µM*; AID923: -0.1%; CRE-bla Fsk: -1.9%; HADH2 inhib: -2.4%

Results for COC(=O)c1ccc(CSc2nc3c(cnn3-c3ccc(Cl)cc3)c(=O)[nH]2)o1 ?
A350 autofl: inactive; HSD17B inh: -5.7%; AID923: 0.9%; CRE-bla Fsk: inconclusive; 4MU fluor: inactive; HADH2 inhib: -27.7%

Bioassay records deposited in PubChem by National Center for Advancing Translational Sciences (NCATS).
